Screening results: PubChem BioAssay, National Center for Advancing Translational Sciences (NCATS)
ELG1 DNA repair – inhibitors of ELG1-dependent DNA repair in HEK293T cells; 330,000 tested, 2.3% active; HEK293T ELG1-luciferase reporter, luminescence, 16 h; DNA damage induced by 5-fluorouridine; Potency, µM (titrated, usually from 46.1 µM), inactives show at the top dose activity change, negative = inhibition, actives largely listed as inhibitors; note: potency is the fitted concentration of half-maximal effect; nearly all actives have a fitted effect of over 55% in size
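HEK293T cells expressing luciferase-tagged ELG1 (2,000/well) received 5-Fluorouridine plus compound or DMSO for 16 hr at 37 °C. Luciferase was read by ONE-Glo luminescence after 30 min at room temperature.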
DT40 TDP1 no CPT – qHTS for Inhibitors of human tyrosyl-DNA phosphodiesterase 1 (TDP1): qHTS in cells in absence of CPT; DT40 Tdp1-/- hTDP1 cells, no CPT, ATP luminescence, 48 h; Potency, µM (highest dose often 46.2 µM), for inactives: at the top dose activity change, negative = growth inhibition, most hits filed as inhibitors; 420,000 tested, 15% active; AID 686978, 2013; note: potency is the fitted concentration of half-maximal effect; nearly all actives have a fitted effect of over 55% in size
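A cellular qHTS used chicken DT40 cells lacking endogenous Tdp1 but carrying stably transfected human TDP1. Compounds were applied without camptothecin, and cell growth kinetics were judged by ATP-dependent luminescence after ≥48 hr.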
RORg inh – inhibitors of mouse ROR gamma transcriptional activity. Drosophila S2 Gal4-RORgamma UAS-luciferase reporter, 20 h. 310,000 tested, 5.4% active. P51450. Potency, µM (series often up to 53.6 µM), without a hit: top-dose activity change, negative = inhibition, usual class: inhibitors; note: potency is the fitted concentration of half-maximal effect; nearly all actives have a fitted effect of over 60% in size
Target sequence (P51450 whole entry, looked up, the tested form may be a part): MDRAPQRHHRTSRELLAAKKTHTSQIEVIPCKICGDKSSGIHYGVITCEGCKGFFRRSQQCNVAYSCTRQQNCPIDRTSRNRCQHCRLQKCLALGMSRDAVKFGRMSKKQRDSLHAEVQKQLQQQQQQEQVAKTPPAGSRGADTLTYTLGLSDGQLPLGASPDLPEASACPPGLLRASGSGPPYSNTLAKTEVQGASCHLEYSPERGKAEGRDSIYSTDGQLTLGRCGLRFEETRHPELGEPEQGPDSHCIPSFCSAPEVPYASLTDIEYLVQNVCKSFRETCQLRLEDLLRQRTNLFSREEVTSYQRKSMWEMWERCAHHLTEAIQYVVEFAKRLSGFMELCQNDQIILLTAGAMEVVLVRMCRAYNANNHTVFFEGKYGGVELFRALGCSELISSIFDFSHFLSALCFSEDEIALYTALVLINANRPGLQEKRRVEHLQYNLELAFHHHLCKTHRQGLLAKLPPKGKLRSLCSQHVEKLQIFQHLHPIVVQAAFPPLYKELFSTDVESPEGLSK
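ROR gamma transcriptional activity was tracked as Gal4-UAS luciferase output in stably transfected Drosophila Schneider cells, with compound added 1 hr before 700 uM copper sulfate induction and a 20 hr ambient-temperature incubation.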
TDP1 cell CPT – growth inhibition of DT40 Tdp1-/-;hTDP1 cells with camptothecin (screen for TDP1 inhibitors) | 420,000 tested, 12% active | chicken DT40 Tdp1-/-;hTDP1 cells + 20 nM CPT, ATP luminescence, 48 h | Potency, µM (highest dose often 46.2 µM), for inactives: at the highest dose activity change, negative = growth inhibition, hits mostly inhibitors | AID 686979; note: potency is the fitted concentration of half-maximal effect; nearly all actives have a fitted effect of over 55% in size
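Chicken DT40 Tdp1-/- cells stably complemented with human TDP1 were seeded at 400 cells/well in medium containing 20 nM camptothecin, exposed to pin-transferred compounds, and grown at 37 °C for at least 48 hr. Viability was read as ATP luminescence.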
IL-1B inflam inh – inflammasome signaling inhibition, IL-1 beta readout; THP-1 LPS/ATP IL-1B secretion, AlphaLISA, 16 h; active compounds read low; activity change, % at 57.5 µM; 360,000 tested, 4.7% active; in the data active = activity change below about -50%; inconclusive = mostly about -30% to -49%
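THP-1 cells pretreated 1 hr with compounds (up to 57.5 uM final), then stimulated with LPS (250 ng/mL final) plus ATP (1.25 mM final); secreted IL-1B measured by AlphaLISA after 16 hr, decreased signal indicating inhibition.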
VP16 counter – counter-screen for ROR gamma inhibitors: Gal4-VP16 reporter; Drosophila S2 Gal4-VP16 UAS-luciferase, luminescence, 20 h; Potency, µM (doses to about 53.6 µM), for inactives: top-dose activity, negative = inhibition, usual class: inhibitors; 310,000 tested, 3.5% active; AID 2546;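 note: Gal4-VP16 expression switched on by copper sulfate through the metallothionein promoter; potency is the fitted concentration of half-maximal effect; nearly all actives have a fitted effect of over 50% in size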
Numbers without * were called inactive; ? = inconclusive; / = no result shown; ! = not confirmed by another sample; [ ] = another dose, or the depositor's remark. Most compounds without a hit are left out; they make up all but 21% or so of the library. Unless noted, calls come from the whole dose curve; as a rule, active = well fitted curve in the direction sought with a large enough effect; inconclusive = small, poorly fitted or top-dose-only effect, or another doubt; inactive = no such curve, though single readings can be large; an effect the other way counts as inactive or inconclusive. % is set by controls: 0 for no effect and ±100 for the full control effect.

SMILES	ELG1 DNA repair	DT40 TDP1 no CPT	RORg inh	TDP1 cell CPT	IL-1B inflam inh	VP16 counter
O=C(COC(=O)CSc1ccc([N+](=O)[O-])cc1)NCCc1ccccc1	16%	8%	/	-3%	-3	/
O=C(O)c1ccc(Cl)c(S(=O)(=O)Nc2ccccc2Cc2ccccc2)c1	8%	4%	4%	-3%	6	1%
CCC1CCCCN1CCCNC(=O)c1cn(CC(C)C)c(=O)c2cc(OC)c(OC)cc12 (stereo not drawn)	-7%	1.8µM*	-12%	1%	?	-12%
CCOc1ccccc1C(=O)NCCN1CCC(n2c(=O)[nH]c3ccccc32)CC1	/	29µM*	/	23µM*	-25	/
CCCCCCCCNC(C)C(O)c1ccc(SC(C)C)cc1 (stereo not drawn)	?	16µM*	11µM*!	18µM*	-86*	?
O=C(N/N=C/c1ccccc1)c1ccc(N2CCOCC2)c([N+](=O)[O-])c1	-1%	-1%	?	-14%	-2	4%
O=C(CNC(=O)c1ccccc1)N/N=C/c1ccc([N+](=O)[O-])s1	6.5µM*	?	3%	?	?	-18%
Cc1cc2occ(CC(=O)N(CC(C)C)c3c(N)n(Cc4ccccc4)c(=O)[nH]c3=O)c2cc1C	0%	?	/	-27%	-23	/
CC(C)C(c1nnnn1C(C)(C)C)N1CCC(Cc2ccccc2)CC1 (stereo not drawn)	?	?	?	?	-76*	22µM*
CSc1ncccc1C(=O)OCC(=O)NC1CCCCC1	?	12%	/	-13%	-7	/
COc1cccc(CNc2nc3ccccc3n2CCN2CCCCC2)c1	-14%	?	-34%[10 µM]	13µM*	-10	4%
C/C=C/COc1nc2c(c(=O)n(C)c(=O)n2C)n1C	-19%	15µM*	-3%	23µM*	-6	-14%
O=C1OC(OC(=O)c2cccnc2Nc2cccc(C(F)(F)F)c2)c2ccccc21 (stereo not drawn)	/	4%	0%	-10%	/	-3%
Cc1ccc(C)c(NC(=O)CCC(=O)N/N=C/c2cc([N+](=O)[O-])ccc2O)c1	13µM*	?	5.6µM*	?	80	?
C#CCNC(=O)C[C@@H]1C[C@@]2(C(=O)OC)CC(C)(C)CC=C2N(Cc2ccco2)C1=O	/	19%	/	17%	-21	/
COc1ccc(-c2nnc3n2N=C(c2c(OC)cccc2OC)CS3)cc1OC	/	/	-36%	/	/	-13%
CNC(=S)Nc1cccc(-c2cnc3ccccc3n2)c1	?	?	?	?	13	-14%
Cc1cc(C=O)c(C)c2c1[nH]c1ccccc12	/	21µM*	/	?	-57*	/
CCCCn1c(N)c(N(CC)C(=O)c2cccc(S(=O)(=O)N3CCN(C)CC3)c2)c(=O)[nH]c1=O	18%	1%	/	3%	3	/
Cc1ccccc1-n1c(/C=C/c2c(C)n(C)c3ccccc23)nc2ccccc2c1=O	/	8.2µM*	/	6.5µM*	/	/
COc1cc(CN2C[C@@H](CO)O[C@@H](n3cnc4c(N5CCCC5)ncnc43)C2)cc(OC)c1OC	/	-20%	/	-7%	-16	/
Cc1ccc(C(=O)NC(=S)Nc2ccc3c(c2)OCCO3)c(C)c1	?	?	4.5µM*	?	-7	?
Cc1cccc(NC2=C(NCCO)C(=O)c3ccccc3C2=O)c1	13%	21µM*	-7%	16µM*	-57*	0%
Cc1noc(NS(=O)(=O)c2ccc(NC(=O)c3cccc(S(=O)(=O)N(C)c4ccccc4)c3)cc2)c1C	/	11%	/	3%	17	/
O=S(=O)(Nc1ccc2nc(-c3ccc(Br)o3)[nH]c2c1)c1ccccc1	?	/	?	/	/	1%
SMILES	ELG1 DNA repair	DT40 TDP1 no CPT	RORg inh	TDP1 cell CPT	IL-1B inflam inh	VP16 counter
C=CCN1C(c2ccccc2)=CS/C1=C(/C#N)c1nnc(N2CCOCC2)n1-c1ccccc1	-7%	15µM*	-4%	18µM*	-7	-15%
CC1=NN(C(N)=S)C(=O)C1N=Nc1ccccc1[N+](=O)[O-] (stereo not drawn)	/	-20%	/	?	16	/
O=C1C(Cc2ccccc2)Nc2ncnc(N3CCCCC3)c2N1Cc1ccccc1 (stereo not drawn)	10%	?	/	?	-11	/
Cc1cccc(N2CCN(C(=O)CCCCCn3c(=S)[nH]c4ccc(N5CCOCC5)cc4c3=O)CC2)c1C	16µM*	6.5µM*	7.1µM*	16µM*	-16	11µM*
O=C(COc1ccccc1)NNc1nc2c(F)cccc2s1	-12%	2%	5µM*	7%	33	-2%
Cc1cccc(NC2=C/C(=N/S(=O)(=O)c3cccs3)c3ccccc3C2=O)c1	4.1µM*	3.3µM*	1%	3.7µM*	-83*	-3%
CCOC(=O)N1CCN(C(=O)CSc2nnc(-c3ccc(C)c(C)c3)o2)CC1	?	15µM*	-11%	?	-11	-5%
CC(C)(C)n1nnnc1C(c1ccccc1OC(F)(F)F)N1CCN(C/C=C/c2ccccc2)CC1 (stereo not drawn)	/	15µM*	/	21µM*	-3	/
CC(=O)CC/C=C(\C)CC/C=C(\C)CC/C=C(\C)CCC=C(C)C	/	-16%	/	-13%	/	/
CCOCCn1ccc2c(OCC(=O)Nc3ccc(OC)c(OC)c3)cccc2c1=O	?	10µM*	/	15µM*	15	/
Oc1cccc(Nc2nc(NCC3CCCO3)c3ccccc3n2)c1 (stereo not drawn)	21µM*	15µM*	3%	16µM*	/	?
COc1ccccc1CNc1ncnc2ccc(-c3ccccc3CN(C)C)cc12	/	?	21%	?	/	1%
O=C(Nc1cccc(Cl)c1)Nc1ccc2c(c1)OCO2	?	16µM*	33%	?	?	18%
COc1ccc(OC)c(CNc2ccc3c(c2)CCC3)c1	?	16µM*	/	?	-27	/
